Test [1] has as its target T1, Tyrosine-protein kinase ITK/TSK (Homo sapiens) (UniProt Q08881).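 Further: values are mean percent inhibition of ITK from the GSK PKIS screen.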
T1 sequence (whole entry): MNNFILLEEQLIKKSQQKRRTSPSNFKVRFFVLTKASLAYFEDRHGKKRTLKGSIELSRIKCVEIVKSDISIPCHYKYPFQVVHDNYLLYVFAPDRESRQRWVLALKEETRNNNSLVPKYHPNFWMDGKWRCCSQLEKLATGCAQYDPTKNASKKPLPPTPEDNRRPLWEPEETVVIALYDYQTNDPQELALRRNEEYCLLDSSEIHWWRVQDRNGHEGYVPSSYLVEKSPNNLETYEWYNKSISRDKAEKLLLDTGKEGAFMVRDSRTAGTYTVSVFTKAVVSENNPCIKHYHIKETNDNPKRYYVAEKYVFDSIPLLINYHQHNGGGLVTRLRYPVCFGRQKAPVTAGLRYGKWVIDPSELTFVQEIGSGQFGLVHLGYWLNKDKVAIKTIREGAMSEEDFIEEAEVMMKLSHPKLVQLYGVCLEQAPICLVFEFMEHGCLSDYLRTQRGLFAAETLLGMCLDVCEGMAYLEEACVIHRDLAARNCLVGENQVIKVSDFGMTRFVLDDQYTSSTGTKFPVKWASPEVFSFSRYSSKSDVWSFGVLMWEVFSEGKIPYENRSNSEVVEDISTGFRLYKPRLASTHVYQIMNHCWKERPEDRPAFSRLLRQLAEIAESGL
As to conditions: at 1 µM.

The target in test [2] is Tyrosine-protein kinase JAK1 (Homo sapiens) (UniProt P23458). As to conditions: at 0.1 µM.
The target is the same in test [3]. As to conditions: at 1 µM.
For test [4], the target named is Tyrosine-protein kinase JAK2 (Homo sapiens) (UniProt O60674). As to conditions: at 0.1 µM.
Test [5] has the same target. As to conditions: at 1 µM.
For test [6], the target named is T2, Tyrosine-protein kinase JAK3 (Homo sapiens) (UniProt P52333).
T2 sequence (whole entry): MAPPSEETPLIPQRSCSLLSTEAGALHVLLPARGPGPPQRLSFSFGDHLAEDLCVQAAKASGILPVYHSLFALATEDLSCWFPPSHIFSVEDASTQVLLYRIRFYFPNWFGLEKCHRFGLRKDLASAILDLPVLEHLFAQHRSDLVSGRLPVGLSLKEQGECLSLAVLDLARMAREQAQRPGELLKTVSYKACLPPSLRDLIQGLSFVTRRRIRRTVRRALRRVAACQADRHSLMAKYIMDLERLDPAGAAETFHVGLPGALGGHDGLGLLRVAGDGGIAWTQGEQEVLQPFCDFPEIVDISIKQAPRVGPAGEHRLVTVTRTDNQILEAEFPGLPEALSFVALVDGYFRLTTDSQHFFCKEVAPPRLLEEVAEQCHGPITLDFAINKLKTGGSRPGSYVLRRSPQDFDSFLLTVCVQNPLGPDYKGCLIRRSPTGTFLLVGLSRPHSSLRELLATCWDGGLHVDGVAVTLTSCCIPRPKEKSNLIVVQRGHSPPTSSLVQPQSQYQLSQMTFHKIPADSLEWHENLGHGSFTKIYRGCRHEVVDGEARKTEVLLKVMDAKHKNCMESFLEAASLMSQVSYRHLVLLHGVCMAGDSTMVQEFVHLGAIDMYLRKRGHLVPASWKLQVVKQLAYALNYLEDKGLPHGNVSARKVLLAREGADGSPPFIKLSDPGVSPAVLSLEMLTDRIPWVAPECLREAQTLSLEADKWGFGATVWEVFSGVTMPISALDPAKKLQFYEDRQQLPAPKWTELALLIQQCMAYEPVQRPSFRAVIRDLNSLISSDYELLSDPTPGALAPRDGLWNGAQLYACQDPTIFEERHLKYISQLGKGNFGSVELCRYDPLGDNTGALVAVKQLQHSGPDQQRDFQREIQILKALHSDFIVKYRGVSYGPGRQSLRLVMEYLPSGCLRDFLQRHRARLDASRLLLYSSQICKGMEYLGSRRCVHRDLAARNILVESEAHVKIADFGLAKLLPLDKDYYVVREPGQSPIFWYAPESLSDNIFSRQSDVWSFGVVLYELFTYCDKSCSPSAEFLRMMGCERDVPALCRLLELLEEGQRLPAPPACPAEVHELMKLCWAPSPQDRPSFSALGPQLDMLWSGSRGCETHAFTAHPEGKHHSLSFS
As to conditions: at 0.1 µM.

Test [7] addresses T2, Tyrosine-protein kinase JAK3 (Homo sapiens). The note with it: at 1 µM.
Test [8] concerns the target Vascular endothelial growth factor receptor 2 (Homo sapiens) (UniProt P35968). The note with it: at 0.1 µM.
Test [9] shares this target. The note with it: at 1 µM.
The target of test [10] is Mast/stem cell growth factor receptor Kit (Homo sapiens) (UniProt P10721). The note with it: at 0.1 µM.
For test [11] the target is unchanged. As to conditions: at 1 µM.
For test [12], the system named is Mast/stem cell growth factor receptor Kit (Homo sapiens), P10721 [D816V]. As to conditions: at 0.1 µM.
Test [13] shares this test system. The note with it: at 1 µM.
For test [14], the system named is Mast/stem cell growth factor receptor Kit (Homo sapiens), P10721 [T670I]. The note with it: at 0.1 µM.
Test [15] has the same test system. As to conditions: at 1 µM.
The test system of test [16] is Mast/stem cell growth factor receptor Kit (Homo sapiens), P10721 [V560G]. The note with it: at 0.1 µM.
The test system is the same in test [17]. As to conditions: at 1 µM.
Test [18] concerns the target Tyrosine-protein kinase Lck (Homo sapiens) (UniProt P06239). The note with it: at 0.1 µM.
Test [19] shares this target. As to conditions: at 1 µM.
Test [20] addresses Leukocyte tyrosine kinase receptor (Homo sapiens) (UniProt P29376). As to conditions: at 0.1 µM.

Chain of Leukocyte tyrosine kinase receptor (Homo sapiens) (P29376 whole entry): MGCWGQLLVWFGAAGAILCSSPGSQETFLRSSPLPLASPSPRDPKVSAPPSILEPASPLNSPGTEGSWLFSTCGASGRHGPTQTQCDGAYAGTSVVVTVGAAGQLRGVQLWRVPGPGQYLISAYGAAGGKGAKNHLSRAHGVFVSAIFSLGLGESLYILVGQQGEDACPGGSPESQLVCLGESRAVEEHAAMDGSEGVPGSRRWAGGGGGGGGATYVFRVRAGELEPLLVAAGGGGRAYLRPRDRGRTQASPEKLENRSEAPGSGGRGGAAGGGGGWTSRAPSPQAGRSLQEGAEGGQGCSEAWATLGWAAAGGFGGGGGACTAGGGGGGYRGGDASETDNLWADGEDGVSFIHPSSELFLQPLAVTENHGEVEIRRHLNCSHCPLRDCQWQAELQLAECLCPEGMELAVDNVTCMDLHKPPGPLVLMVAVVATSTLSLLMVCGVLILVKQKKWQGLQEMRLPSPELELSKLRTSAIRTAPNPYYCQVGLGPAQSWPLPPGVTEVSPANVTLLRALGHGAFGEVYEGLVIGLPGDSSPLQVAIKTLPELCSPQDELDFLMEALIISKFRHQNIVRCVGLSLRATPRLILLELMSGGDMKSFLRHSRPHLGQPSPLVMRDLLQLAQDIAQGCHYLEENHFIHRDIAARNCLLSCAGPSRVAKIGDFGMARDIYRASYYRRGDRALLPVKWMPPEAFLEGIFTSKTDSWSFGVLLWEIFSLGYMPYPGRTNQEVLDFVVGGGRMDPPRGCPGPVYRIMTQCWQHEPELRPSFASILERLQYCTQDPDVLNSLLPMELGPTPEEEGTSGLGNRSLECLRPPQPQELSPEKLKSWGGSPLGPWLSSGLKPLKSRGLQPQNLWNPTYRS
Chain of Mast/stem cell growth factor receptor Kit (Homo sapiens), P10721 [V560G] (P10721 whole entry V560G): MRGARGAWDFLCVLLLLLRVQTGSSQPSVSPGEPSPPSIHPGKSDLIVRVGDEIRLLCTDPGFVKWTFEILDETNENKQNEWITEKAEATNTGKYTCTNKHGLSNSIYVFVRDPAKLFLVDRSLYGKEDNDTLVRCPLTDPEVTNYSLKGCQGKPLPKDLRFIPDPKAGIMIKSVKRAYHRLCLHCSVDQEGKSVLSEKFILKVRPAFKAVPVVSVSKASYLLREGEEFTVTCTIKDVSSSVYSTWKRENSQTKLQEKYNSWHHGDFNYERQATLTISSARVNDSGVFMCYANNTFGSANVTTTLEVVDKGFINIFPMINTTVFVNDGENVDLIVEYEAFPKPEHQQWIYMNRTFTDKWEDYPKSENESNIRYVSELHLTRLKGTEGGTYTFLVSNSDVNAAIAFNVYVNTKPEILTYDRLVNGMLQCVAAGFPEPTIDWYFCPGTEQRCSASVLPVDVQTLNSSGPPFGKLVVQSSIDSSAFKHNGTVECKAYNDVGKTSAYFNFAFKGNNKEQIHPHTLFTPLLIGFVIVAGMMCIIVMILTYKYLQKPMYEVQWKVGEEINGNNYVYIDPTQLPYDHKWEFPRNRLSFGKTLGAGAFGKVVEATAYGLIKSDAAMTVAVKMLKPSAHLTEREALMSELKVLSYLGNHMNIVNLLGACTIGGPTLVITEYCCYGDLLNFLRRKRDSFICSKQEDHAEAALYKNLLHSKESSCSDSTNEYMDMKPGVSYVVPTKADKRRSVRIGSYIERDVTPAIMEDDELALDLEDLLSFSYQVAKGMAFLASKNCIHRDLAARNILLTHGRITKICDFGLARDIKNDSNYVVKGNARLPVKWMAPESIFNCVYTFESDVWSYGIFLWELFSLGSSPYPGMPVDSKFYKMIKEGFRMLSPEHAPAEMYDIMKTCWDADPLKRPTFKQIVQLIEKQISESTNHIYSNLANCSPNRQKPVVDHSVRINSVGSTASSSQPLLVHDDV
Chain of Mast/stem cell growth factor receptor Kit (Homo sapiens) (P10721 whole entry): as the sequence (P10721 whole entry V560G) above, with G560V counted along it
Chain of Mast/stem cell growth factor receptor Kit (Homo sapiens), P10721 [D816V] (P10721 whole entry D816V): as the sequence (P10721 whole entry V560G) above, with G560V, D816V counted along it
Chain of Tyrosine-protein kinase Lck (Homo sapiens) (P06239 2-509 limits assumed): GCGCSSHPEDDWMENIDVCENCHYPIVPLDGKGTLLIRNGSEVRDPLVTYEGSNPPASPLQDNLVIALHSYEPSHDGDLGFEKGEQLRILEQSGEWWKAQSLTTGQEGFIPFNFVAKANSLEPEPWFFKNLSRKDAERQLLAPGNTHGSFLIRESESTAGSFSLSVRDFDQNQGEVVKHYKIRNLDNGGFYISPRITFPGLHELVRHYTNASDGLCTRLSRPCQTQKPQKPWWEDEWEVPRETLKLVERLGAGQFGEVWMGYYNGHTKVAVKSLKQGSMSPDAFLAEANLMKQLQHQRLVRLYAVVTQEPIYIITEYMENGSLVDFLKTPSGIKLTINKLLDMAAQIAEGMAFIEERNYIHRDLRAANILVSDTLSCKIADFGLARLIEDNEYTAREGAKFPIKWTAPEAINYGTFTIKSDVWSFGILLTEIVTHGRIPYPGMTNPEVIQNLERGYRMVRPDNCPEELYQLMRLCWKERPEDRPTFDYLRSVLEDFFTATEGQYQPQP
Chain of Mast/stem cell growth factor receptor Kit (Homo sapiens), P10721 [T670I] (P10721 whole entry T670I): as the sequence (P10721 whole entry V560G) above, with G560V, T670I counted along it
Chain of Tyrosine-protein kinase JAK2 (Homo sapiens) (O60674 whole entry): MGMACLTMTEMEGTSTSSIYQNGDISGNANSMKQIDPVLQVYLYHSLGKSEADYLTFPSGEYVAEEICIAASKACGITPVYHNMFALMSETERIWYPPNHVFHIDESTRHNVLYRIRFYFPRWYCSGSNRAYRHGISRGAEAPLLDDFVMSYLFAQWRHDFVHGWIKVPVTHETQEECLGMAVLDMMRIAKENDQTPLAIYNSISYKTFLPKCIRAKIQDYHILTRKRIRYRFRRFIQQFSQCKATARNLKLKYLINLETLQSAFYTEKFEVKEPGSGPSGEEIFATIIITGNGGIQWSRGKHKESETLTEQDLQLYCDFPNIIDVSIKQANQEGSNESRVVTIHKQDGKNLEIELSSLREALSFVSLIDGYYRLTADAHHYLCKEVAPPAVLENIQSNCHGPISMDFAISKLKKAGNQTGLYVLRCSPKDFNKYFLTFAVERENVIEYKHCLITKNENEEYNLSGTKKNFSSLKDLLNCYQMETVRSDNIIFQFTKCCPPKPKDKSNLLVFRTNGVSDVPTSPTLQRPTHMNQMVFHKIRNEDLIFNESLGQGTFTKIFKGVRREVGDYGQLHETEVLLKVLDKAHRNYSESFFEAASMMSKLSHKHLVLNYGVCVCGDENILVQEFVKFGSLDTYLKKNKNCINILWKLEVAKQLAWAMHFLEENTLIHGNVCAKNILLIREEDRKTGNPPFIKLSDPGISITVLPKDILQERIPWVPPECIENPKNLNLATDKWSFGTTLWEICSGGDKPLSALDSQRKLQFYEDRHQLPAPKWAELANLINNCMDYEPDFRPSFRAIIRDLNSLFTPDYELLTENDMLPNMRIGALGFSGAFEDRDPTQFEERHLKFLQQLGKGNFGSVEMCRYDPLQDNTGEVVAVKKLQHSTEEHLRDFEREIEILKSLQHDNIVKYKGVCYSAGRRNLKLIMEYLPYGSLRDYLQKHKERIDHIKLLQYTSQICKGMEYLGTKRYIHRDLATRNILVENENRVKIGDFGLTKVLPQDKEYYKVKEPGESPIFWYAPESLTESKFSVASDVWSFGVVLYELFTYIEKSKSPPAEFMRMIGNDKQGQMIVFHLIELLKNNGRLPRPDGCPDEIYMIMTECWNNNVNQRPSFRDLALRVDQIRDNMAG
Chain of Tyrosine-protein kinase JAK1 (Homo sapiens) (P23458 whole entry): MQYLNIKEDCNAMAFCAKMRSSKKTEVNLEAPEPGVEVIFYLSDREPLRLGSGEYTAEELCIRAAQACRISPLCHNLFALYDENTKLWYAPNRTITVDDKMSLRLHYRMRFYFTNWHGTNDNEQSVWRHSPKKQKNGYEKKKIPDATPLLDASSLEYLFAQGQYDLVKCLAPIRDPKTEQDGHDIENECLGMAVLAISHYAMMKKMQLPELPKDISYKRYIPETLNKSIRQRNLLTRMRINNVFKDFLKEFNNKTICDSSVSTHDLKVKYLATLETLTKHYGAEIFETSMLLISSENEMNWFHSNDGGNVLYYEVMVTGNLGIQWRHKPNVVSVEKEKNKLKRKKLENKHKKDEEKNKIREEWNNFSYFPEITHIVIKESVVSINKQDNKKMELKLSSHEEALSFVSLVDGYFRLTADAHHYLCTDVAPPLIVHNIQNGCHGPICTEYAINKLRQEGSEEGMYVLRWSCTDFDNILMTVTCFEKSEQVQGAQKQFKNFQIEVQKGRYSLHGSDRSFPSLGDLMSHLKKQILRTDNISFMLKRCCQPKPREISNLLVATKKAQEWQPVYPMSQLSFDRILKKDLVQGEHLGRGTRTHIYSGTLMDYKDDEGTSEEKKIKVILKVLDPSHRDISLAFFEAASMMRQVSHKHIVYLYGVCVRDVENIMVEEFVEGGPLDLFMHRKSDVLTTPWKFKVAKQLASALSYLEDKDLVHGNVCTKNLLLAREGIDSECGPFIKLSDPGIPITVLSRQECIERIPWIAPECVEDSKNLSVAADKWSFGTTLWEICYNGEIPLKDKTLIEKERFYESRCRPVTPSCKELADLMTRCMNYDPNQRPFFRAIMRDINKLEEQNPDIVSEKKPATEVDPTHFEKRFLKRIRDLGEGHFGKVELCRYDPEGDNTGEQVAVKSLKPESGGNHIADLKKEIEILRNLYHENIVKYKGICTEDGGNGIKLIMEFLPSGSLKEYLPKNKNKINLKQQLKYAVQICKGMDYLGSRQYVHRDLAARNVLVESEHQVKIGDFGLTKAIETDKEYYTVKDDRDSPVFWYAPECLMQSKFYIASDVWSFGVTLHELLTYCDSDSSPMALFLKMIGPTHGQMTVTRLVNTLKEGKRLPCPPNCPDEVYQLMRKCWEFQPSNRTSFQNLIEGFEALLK

Regarding `COc1cc2ncn(-c3cc(OCc4ccccc4Cl)c(C(N)=O)s3)c2cc1OC`, the inhibition (as a rule, the change of the read-out against control, counted positive when it falls) was determined as 3.19% in test [1]; 0.17% in test [2]; 5.86% in test [3]; 0.18% in [4]; 0.34% in test [5]; 0.35% in test [6]. For the same compound, the inhibition in test [7] turned out to be 4.86%; in [8] it was 12.2%; in [9] it was 53.9%; in [10], 0.54%; in test [11], 15.6%; in [12], 0.27%. Also, the inhibition in test [13] is -0.43%; in test [14] it was 2.57%; in test [15], 8.11%; in test [16], 2.29%; in [17], 3.13%; in [18] it was 2.94%. Also, the inhibition in [19] turned out to be 19%; in [20], 1.19%.
Regarding `COC(=O)Nc1nc2cc(Oc3cccc(NC(=O)Nc4cc(C(F)(F)F)ccc4F)c3)ccc2[nH]1`, the inhibition was 0.67% in [1]; 0.78% in test [2]; 4.36% in test [3]; -0.5% in [4]; -0.07% in [5]; 1.1% in test [6]. Besides, the inhibition amounted to 2.02% in [7]; 19.1% in test [8]; 63.5% in test [9]; 4.16% in test [10]; 48.2% in [11]; 1.96% in [12]. In addition, the inhibition is -0.67% in test [13]; -2.55% in test [14]; 2.17% in test [15]; 4.04% in test [16]; 38.8% in test [17]; 1.15% in test [18]. The inhibition turned out to be 10.5% in [19] and 0.06% in test [20].
For the compound `Nc1nc(-c2ccc3c(c2)C(=Cc2cc(Br)c(O)c(Br)c2)C(=O)N3)cs1`, the inhibition in test [1] was 1.31%; in [2], 0.76%; in test [3], -0.48%; in test [4] it was -0.72%; in test [5] it was -1.87%; in test [6], 1.19%. In addition, the inhibition is 2.02% in [7]; 1.8% in [8]; 11.3% in test [9]; -0.22% in [10]; 3.41% in test [11]; 0.19% in test [12]. Also, the inhibition is -1.02% in test [13]; -2.39% in test [14]; -1.52% in test [15]; 3.52% in test [16]; 1.96% in [17]; -1.54% in test [18]. The results for the inhibition in test [19] and in test [20] were 4.41% and 1.87%, respectively.
`CN1CCC(C(=O)Nc2n[nH]c3nnc(-c4ccccc4)cc23)CC1`: the inhibition is 2.38% in test [1]; 4.13% in [2]; 17.6% in [3]; 1.08% in test [4]; 1.05% in test [5]; -1.09% in test [6]. Also, the inhibition was -0.3% in [7]; 2.34% in test [8]; 10.6% in [9]; 4.36% in test [10]; 8.5% in test [11]; 7.35% in [12]. The inhibition was 3.19% in test [13]; 4.77% in test [14]; 5.4% in [15]; -3.89% in [16]; 1.05% in test [17]; 1.6% in test [18]. In addition, the results for the inhibition in [19] and in [20] were 4.09% and 3.64%, respectively.
With `CC1=C(C(=O)Nc2ccc3[nH]ncc3c2)C(c2ccc(F)cc2)NC(=O)N1` (stereo not given), the inhibition in test [1] turned out to be 1.33%; in test [2], 14.4%; in test [3] it was 70.3%; in [4] it was 2.59%; in test [5] it was 35.1%; in test [6], 1.07%. The inhibition was found to be 30.8% in test [7]; 4.24% in test [8]; 12.3% in [9]; 5.14% in [10]; 3.87% in test [11]; 0.52% in test [12]. The inhibition in test [13] is 1.15%; in test [14], 1.53%; in test [15], 0.34%; in test [16], -1.67%; in [17], 0.31%; in test [18], -0.28%. The inhibition in [19] was determined as 3.1%; in [20] it was 0.93%.

The record behind these values is ChEMBL document CHEMBL1961873, “Compounds: GSK PKIS; Assays: Nanosyn kinase panel” (2012).
